Data reported in PubChem BioAssay AID1347146 (National Center for Advancing Translational Sciences (NCATS), 2019).
Records with an inconclusive call do not appear. A call without a number means that no potency is given here. Activity calls are given as the source filed them. The call rests on the fitted dose curve; in most records, active means well fitted inhibition curve with a large enough effect; inconclusive means small, poorly fitted or top-dose-only effect; inactive means no such curve, though single readings can be large or run the other way.

The molecules below were run against Nicotinamide N-methyltransferase (Homo sapiens) (UniProt P40261) (assay: qHTS Assay for Inhibitors of N-terminal methyltransferase 1 (NTMT1): NNMT MTaseGlo counterscreen assay). Details: NNMT enzyme, MTase-Glo luminescence counterscreen; series mostly up to 57.1 µM.
Sequence of Nicotinamide N-methyltransferase (Homo sapiens) (P40261 whole entry, looked up): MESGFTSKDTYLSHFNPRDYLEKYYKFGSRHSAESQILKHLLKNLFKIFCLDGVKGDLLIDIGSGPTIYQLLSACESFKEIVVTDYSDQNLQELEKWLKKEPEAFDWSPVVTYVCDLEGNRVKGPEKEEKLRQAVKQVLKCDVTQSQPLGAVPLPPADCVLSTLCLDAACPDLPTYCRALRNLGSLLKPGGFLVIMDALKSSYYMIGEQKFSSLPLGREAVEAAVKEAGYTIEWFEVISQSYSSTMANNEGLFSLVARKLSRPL
Source text: Assay Submitter (PI): Rong Huang Ph.D, Purdue University, West Lafayette, IN 47907
The N-terminal methytransferase 1 is the first methyltransferase that methylates protein alpha-N-amines and plays an important role in regulating cell mitosis, chromatin interactions and DNA repair. It is observed to be over-expressed in various cancer patient tissues like malignant melanoma and colorectal cancer tissues. Knockdown of NTMT1 in cancer cells causes cell mitotic defects and enhances sensitivity to DNA damaging chemotherapeutics. […] These critical cellular processes in which NTMT1 is implicated, coupled with emerging links to cellular dysfunction, strengthen the inference that NTMT1 is a compelling novel anticancer target. Progress have been made in understanding the molecular properties of NTMT1 and the biological consequences of protein alpha-N-terminal methylation, but there are no specific small molecule probes available for NTMT1 to fully characterize its MTase activity. To address this unmet need, a panel of assay is created and established to enable quantitative high-throughput screening (qHTS) for novel, potent, and selective small molecule NTMT1 inhibitors. Two orthogonal qHTS that use different reagents (ThioGlo vs. MTaseGlo) are developed for primary robotic screening against the NCATS chemical library of more than 400,000 small molecules. Identified inhibitors are reacquired, validated, and further characterized.
MTaseGlo Assay is a luminescence screen that measure the activity of methyltransferases based on the reaction product S-adenosyl homocysteine (SAH). The substrate SAM is converted to SAH upon enzyme activation. MTase-Glo reagent and detection solution convert SAH to ATP and measure the light from the luciferase reaction. Nicotinamide N-methyltransferase (NNMT) is a cystolic enzyme that catalyzes the transfer of a methyl group from the co-factor SAM onto the substrate, nicotinamide (NA) to form 1-methyl-nicotinamide (MNA) and SAH. NNMT MTaseGlo assay is used as a counterscreen to evaluate selectivity of identified inhibitors.
Early Translation Branch (ETB)
National Center for Advancing Translational Sciences (NCATS)
National Institute of Health (NIH)
NNMT enzyme, SAM, NA, and control is provided by the Huang laboratory.
In brief, 3 µL of enzyme mixture (final concentrations of 125 nM and 100 µM for NNMT and SAM, respectively) into all wells of a 1,536-well solid-bottom white plate (Greiner Bio One, Monroe, NC). 23 nL of DMSO or compound (final concentration range 234 nM to 143 microM) was transferred via Wako Pin-tool (Wako Automation, Richmond, VA) and incubated (RT) for ~15 minutes. Next, 1 µL of substrate (final concentration 1 µM NA) or buffer was dispensed, and the reaction proceeded for 30 minutes (RT, protected from light) followed by a 1 microL addition of [5X] MTase-Glo Reagent(R). Samples were incubated (RT, protected from light) for 30 minutes to allow for SAH to be converted to ADP, followed by a 5 microL addition of [1X] MTase-Glo Detection Solution(R) to allow for ADP to be converted to ATP, which was then detected with a luciferase reaction. Samples were centrifuged for 15 seconds at 1,000 RPM's, followed by a RT incubation for 30 minutes. Plates were then read using Luminescence optics on a ViewLux detector. Data were normalized to no-enzyme (0% activity) and no-inhibitor (DMSO; 100%) controls, and the resulting percent inhibition data were fitted to a 4-parameter Hill equation using Graphpad Prism.
Potency means the concentration at half of the fitted maximal effect.

Q: For `CC(N)[C@H](O)c1ccc(O)c(O)c1` (stereo not given in full), which Potency is on record?
A: Its Potency is “inactive”.

Q: With `CCn1cnc2c(Nc3cccc(Cl)c3)nc(N[C@@H]3CCCC[C@@H]3N)nc21` as the molecule, how does the Potency read?
A: Its Potency is “inactive”.

Q: How did the Potency turn out when `COC[C@H]1OC(=O)c2coc3c2[C@@]1(C)C1=C(C3=O)C2CCC(=O)[C@@]2(C)C[C@H]1OC(C)=O` (stereo not given in full) was run?
A: Its Potency is “inactive”.

Q: How did the Potency turn out when `O=C1CC[C@@]2(O)C3Cc4ccc(O)c5c4C2(CCN3CC2CC2)[C@H]1O5` (stereo not given in full) was run?
A: Its Potency is “inactive”.

Q: With `Ic1ccccc1CNC1C2CCN(CC2)C1C(c1ccccc1)c1ccccc1` (stereo not given) as the molecule, how does the Potency read?
A: Its Potency is “inactive”.

Q: For `CNCCc1c[nH]c2ccc(O)cc12`, which Potency is on record?
A: Its Potency is “inactive”.

Q: `COc1ccc2c(c[n+](C)c3c4cc5c(cc4ccc23)OCO5)c1OC` was tested. Which Potency did it give?
A: The Potency was 12.6 µM (active).

Q: `C[N+]1(C)C2CCC1CC(OC(=O)c1c[nH]c3ccccc13)C2` (stereo not given) was tested. Which Potency did it give?
A: Its Potency is “inactive”.

Q: `N#CC(C#N)=Cc1ccc(O)c(O)c1` was tested. Which Potency did it give?
A: Its Potency is “inactive”.

Q: With `NC(N)=Nc1ccc2[nH]c3c(c2c1)C[C@@]1(O)[C@H]2Cc4ccc(O)c5c4[C@@]1(CCN2CC1CC1)[C@H]3O5` as the molecule, how does the Potency read?
A: The Potency was “inactive”.

Q: With `CC(N)Cc1c[nH]c2ccc(O)cc12` (stereo not given) as the molecule, how does the Potency read?
A: The Potency was “inactive”.

Q: `CC(C)=CCOc1c2occc2cc2ccc(=O)oc12` was tested. Which Potency did it give?
A: The Potency was “inactive”.

Q: Which Potency does the source give for `O=[N+]([O-])c1cc(O)c(O)c([N+](=O)[O-])c1` here?
A: The Potency was “inactive”.

Q: For `CN[C@@H]1C[C@@H](c2ccc(Cl)c(Cl)c2)c2ccccc21`, which Potency is on record?
A: Its Potency is “inactive”.

Q: Which Potency does the source give for `CC(C)(C)c1cc(C=C(C#N)C#N)cc(C(C)(C)C)c1O` here?
A: Its Potency is “inactive”.

Q: For `NCC(O)c1cc(O)c(O)cc1F` (stereo not given), which Potency is on record?
A: Its Potency is “inactive”.

Q: `CCCN(CCC)[C@H]1CCc2c(F)ccc(O)c2C1` was tested. Which Potency did it give?
A: The Potency was “inactive”.

Q: With `CC(=O)c1c(O)c(C)c(O)c(Cc2c(O)c3c(c(C(=O)/C=C/c4ccccc4)c2O)OC(C)(C)C=C3)c1O` as the molecule, how does the Potency read?
A: The Potency was “inactive”.

Q: Which Potency does the source give for `C[N+]1(C)CCN(c2ccccc2)CC1` here?
A: Its Potency is “inactive”.

Q: `Clc1ccc(N2CC3CCC(C2)N3)nn1` was tested. Which Potency did it give?
A: Its Potency is “inactive”.

Q: With `c1ccc(CCCN2CCN(CCOC(c3ccccc3)c3ccccc3)CC2)cc1` as the molecule, how does the Potency read?
A: Its Potency is “inactive”.

Q: How did the Potency turn out when `NC(=O)CI` was run?
A: Its Potency is “inactive”.

Q: Which Potency does the source give for `O=[N+]([O-])c1ccc2nc(N3CCNCC3)ccc2c1` here?
A: Its Potency is “inactive”.

Q: Which Potency does the source give for `NC1CCc2cc(O)c(O)cc2C1` (stereo not given) here?
A: The Potency was “inactive”.

Q: How did the Potency turn out when `C[N+](C)(C)CC#CCN1CCCC1=O` was run?
A: The Potency was “inactive”.
